PubChem BioAssay
Values without a mark were called inactive. For part of these data: Measured potencies and affinities stand elsewhere. Activity calls are given as the source filed them. Unless noted, how the calls were made is not given here.

Assays:
[1] = antimalarial activity against Dd2 strain (AID 2302;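 active means growth inhibition above 50% at the single 2 µM test dose, taken to imply half-maximal potency below 2 µM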;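 further: 0% = DMSO untreated growth and 100% = chloroquine plus artemisinin killed control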); conditions: P. falciparum Dd2 in RBCs, LDH growth readout, 72 h; at 2 µM; stronger effect = higher value
[2] = HepG2 cytotoxicity, primary screen, cytotoxicity control for P. falciparum antimalarial project, cell-based, ATP luminescence (AID 2303;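 active means inhibition above 50%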;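 further: 0% = DMSO wells and 100% = digitonin-killed cells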); conditions: HepG2 viability, 24-48 h, at 10 µM, stronger effect = higher value
[3] = biological target: L-lactate dehydrogenase (Plasmodium falciparum (isolate CDC / Honduras)) (UniProt Q27743); assay: PfLDH activity inhibition – cell lysate, 3D7 strain, counter-screen for P. falciparum growth inhibition project (AID 2304);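 further: 0% = vehicle and 100% = reference inhibitor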; conditions: P. falciparum 3D7 crude extract, LDH APAD/NBT absorbance; at 2 µM; stronger effect = higher value
Chain of L-lactate dehydrogenase (Plasmodium falciparum (isolate CDC / Honduras)) (Q27743 whole entry, looked up): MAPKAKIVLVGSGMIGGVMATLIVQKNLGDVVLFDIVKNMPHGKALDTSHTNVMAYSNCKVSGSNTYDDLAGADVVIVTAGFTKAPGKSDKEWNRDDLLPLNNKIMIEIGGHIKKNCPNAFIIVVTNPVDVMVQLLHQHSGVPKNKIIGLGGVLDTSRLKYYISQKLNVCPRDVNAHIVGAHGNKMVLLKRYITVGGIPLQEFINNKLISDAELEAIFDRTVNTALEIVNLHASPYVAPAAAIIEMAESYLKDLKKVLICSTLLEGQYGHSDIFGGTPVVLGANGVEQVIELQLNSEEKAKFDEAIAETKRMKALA

[4] = inhibition of 3D7 malaria parasite growth – strain 3D7 (AID 2306);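 further: 0% = DMSO wells and 100% = chloroquine plus artemisinin control wells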; conditions: P. falciparum 3D7 erythrocytic growth, LDH absorbance, 72 h; at 2 µM; stronger effect = higher value
[5] = biological target: Calcium-dependent protein kinase 1 (Plasmodium falciparum (isolate 3D7)) (UniProt P62344); assay: PfCDPK1 kinase inhibitors, biochemical, TCAMS library (AID 1159585; cut-off not given, nearly all actives have IC50 up to about 0.98 µM;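 further: inhibitors leave more ATP so luminescence rises with inhibition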); conditions: recombinant PfCDPK1, Kinase-Glo ATP depletion luminescence
Chain of Calcium-dependent protein kinase 1 (Plasmodium falciparum (isolate 3D7)) (P62344 whole entry, looked up): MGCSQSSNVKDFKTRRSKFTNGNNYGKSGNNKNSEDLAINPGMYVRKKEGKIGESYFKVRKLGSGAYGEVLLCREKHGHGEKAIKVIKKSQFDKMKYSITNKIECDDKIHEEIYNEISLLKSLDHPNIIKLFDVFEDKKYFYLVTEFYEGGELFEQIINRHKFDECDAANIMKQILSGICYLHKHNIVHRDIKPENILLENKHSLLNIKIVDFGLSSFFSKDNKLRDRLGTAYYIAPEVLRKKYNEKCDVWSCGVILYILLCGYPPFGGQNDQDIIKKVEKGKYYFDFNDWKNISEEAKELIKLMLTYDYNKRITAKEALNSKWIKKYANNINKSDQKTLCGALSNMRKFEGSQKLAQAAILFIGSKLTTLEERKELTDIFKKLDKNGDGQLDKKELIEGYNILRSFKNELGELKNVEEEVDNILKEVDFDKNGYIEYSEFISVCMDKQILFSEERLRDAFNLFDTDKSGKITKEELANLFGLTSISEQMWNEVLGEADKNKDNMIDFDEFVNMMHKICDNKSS

[6] = biological target: Plasmodium falciparum protein kinase 6 (PK6, PF3D7_1337100) (UniProt Q8IDW1); assay: PfPK6 kinase inhibitors, biochemical, TCAMS library (AID 1159586); conditions: recombinant PfPK6, Kinase-Glo ATP depletion luminescence
Chain of Plasmodium falciparum protein kinase 6 (PK6, PF3D7_1337100) (Q8IDW1 1-305): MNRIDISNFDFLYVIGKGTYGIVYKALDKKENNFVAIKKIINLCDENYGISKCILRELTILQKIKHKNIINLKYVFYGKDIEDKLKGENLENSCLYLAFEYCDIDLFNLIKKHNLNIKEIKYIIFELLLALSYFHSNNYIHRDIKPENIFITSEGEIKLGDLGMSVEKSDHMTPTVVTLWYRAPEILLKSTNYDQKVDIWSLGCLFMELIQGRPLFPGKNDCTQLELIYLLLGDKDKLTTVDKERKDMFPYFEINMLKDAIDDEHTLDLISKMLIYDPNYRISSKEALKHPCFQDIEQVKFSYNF

[7] = biological target: Protein kinase 7 (PK7), Plasmodium falciparum 3D7 (PF3D7_0213400) (UniProt Q7YTF7); assay: inhibition of Plasmodium PK7 catalytic activity – biochemical, TCAMS antimalarial set, Kinase-Glo luminescence (AID 1159587); conditions: recombinant PfPK7, Kinase-Glo ATP depletion luminescence
Chain of Protein kinase 7 (PK7), Plasmodium falciparum 3D7 (PF3D7_0213400) (Q7YTF7 1-343): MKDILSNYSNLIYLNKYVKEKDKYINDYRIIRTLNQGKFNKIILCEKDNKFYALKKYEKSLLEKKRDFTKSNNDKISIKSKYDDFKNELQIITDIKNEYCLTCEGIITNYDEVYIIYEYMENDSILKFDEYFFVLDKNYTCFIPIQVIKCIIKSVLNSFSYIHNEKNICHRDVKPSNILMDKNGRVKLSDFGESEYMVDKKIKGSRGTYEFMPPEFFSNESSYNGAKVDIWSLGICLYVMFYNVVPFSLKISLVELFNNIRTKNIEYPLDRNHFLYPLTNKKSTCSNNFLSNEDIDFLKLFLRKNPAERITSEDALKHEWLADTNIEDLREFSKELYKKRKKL

[8] = biological target: Calcium-dependent protein kinase 4 (Plasmodium falciparum (isolate 3D7)) (UniProt Q8IBS5); assay: PfCDPK4 kinase inhibitors, biochemical, TCAMS library (AID 1159588; cut-off not given, nearly all actives have IC50 up to about 0.91 µM); conditions: recombinant PfCDPK4, Kinase-Glo ATP depletion luminescence
Chain of Calcium-dependent protein kinase 4 (Plasmodium falciparum (isolate 3D7)) (Q8IBS5 whole entry, looked up): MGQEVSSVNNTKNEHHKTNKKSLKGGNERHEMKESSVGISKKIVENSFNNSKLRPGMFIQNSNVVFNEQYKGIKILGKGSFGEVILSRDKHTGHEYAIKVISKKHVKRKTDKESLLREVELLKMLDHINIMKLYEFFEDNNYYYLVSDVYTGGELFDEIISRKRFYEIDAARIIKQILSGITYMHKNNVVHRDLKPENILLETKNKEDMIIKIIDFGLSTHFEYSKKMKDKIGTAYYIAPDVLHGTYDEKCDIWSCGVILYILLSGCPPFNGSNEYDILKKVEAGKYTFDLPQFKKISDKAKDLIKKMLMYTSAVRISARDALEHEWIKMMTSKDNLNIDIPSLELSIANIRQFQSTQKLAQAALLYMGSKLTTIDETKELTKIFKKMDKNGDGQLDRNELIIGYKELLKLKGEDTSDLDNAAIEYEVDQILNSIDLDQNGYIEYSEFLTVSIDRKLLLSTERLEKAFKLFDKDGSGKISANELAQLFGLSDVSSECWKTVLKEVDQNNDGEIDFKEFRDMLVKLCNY

SMILES | growth inhibition [1] | inhibition [2] | inhibition [3] [%] | growth inhibition [4] | outcome [5] | outcome [6] | outcome [7] | outcome [8]
CCCCCCNC(=O)C1Cc2c([nH]c3cc(Cl)ccc23)C2(CCN(CCC)CC2)N1 (stereo not drawn) | 18% | 8% | 0 | 92% (active) | inactive | inactive | inactive | inactive
CN(C)CC(O)C(O)(c1ccccc1)c1ccc(F)cc1 (stereo not drawn) | 10% | -10% | 4 | 93% (active) | inactive | inactive | inactive | inactive
CN1CCN(C(C(=O)NCc2cc(Cl)cc(Cl)c2)c2ccc(Nc3cccc(C(F)(F)F)c3)cc2)CC1 (stereo not drawn) | 98% (active) | 49% | 5 | 85% (active) | inactive | inactive | inactive | inactive
CCCC(C)C(=O)N1CCOC(COCc2cccc(C(F)(F)F)c2)(c2ccc(Cl)cc2)C1 (stereo not drawn) | 91% (active) | 2% | 0 | 97% (active) | inactive | inactive | inactive | inactive
Cc1cc(C(F)(F)F)nn1-c1ccc(NC(=O)c2ccco2)cc1 | 93% (active) | 14% | -3 | 94% (active) | inactive | inactive | inactive | inactive
Cc1ccc(NC(=O)c2ccc(CN3CCCN(CCC(C)C)CC3)cc2)cc1F | 31% | 40% | 1 | 91% (active) | inactive | inactive | inactive | inactive
CN(C)c1ccc(-c2csc(C(=O)NCC3CCN(Cc4ccc(C(C)(C)C)cc4)C3)c2)cc1 (stereo not drawn) | 64% (active) | 29% | 0 | 97% (active) | inactive | inactive | inactive | inactive
Cc1cc(C2CCN(CCCCNC(=O)c3ccc(-c4ccc(C#N)cc4)cc3)CC2)c(C)cc1O | 96% (active) | 27% | 3 | 96% (active) | inactive | inactive | inactive | inactive
CC(=O)c1cccc(NC(=O)c2ccc(Cl)c(S(=O)(=O)N3CCc4ccccc43)c2)c1 | 11% | 13% | 0 | 93% (active) | inactive | inactive | inactive | inactive
C[C@H]1CN(Cc2cccc(-c3cc(CNC(=O)c4cccc(CC5CCN(C)CC5)c4)ccc3F)c2)CCN1C | 99% (active) | 42% | 2 | 101% (active) | inactive | inactive | inactive | inactive
CC(CCCCOCCc1ccccc1)NCC(O)c1cc(Cl)c(N)c(Cl)c1 (stereo not drawn) | 95% (active) | -5% | -1 | 96% (active) | inactive | inactive | inactive | inactive
O=C(Nc1cccc(CN2CCCN(Cc3ccc(O)cc3)CC2)c1)c1cc2ccccc2o1 | 62% (active) | 10% | 0 | 95% (active) | inactive | inactive | inactive | inactive
c1ccc2c(Nc3ccc(Oc4ccc(Nc5c6ccccc6nc6ccccc56)cc4)cc3)c3ccccc3nc2c1 | 99% (active) | 21% | -2 | 101% (active) | inactive | inactive | inactive | inactive
O=c1ccc(CNc2nc(NCCc3ccccc3)nc3cc(Cl)ccc23)c[nH]1 | 78% (active) | 21% | 3 | 95% (active) | inactive | inactive | inactive | inactive
CC(C)(C)c1ccc(-c2ccccc2CNC(=O)c2cccc(O)c2)cc1 | 88% (active) | 3% | -2 | 99% (active) | inactive | inactive | inactive | inactive
Cc1nc(-c2cccc(Nc3nccc(NCC(O)c4ccccc4C(F)(F)F)n3)c2)cs1 (stereo not drawn) | 50% (active) | 48% | 5 | 97% (active) | inactive | inactive | inactive | inactive
COc1ccccc1CCNc1nc(C)cc(NCCC(=O)NCCOc2ccccc2)n1 | 14% | 11% | -3 | 85% (active) | inactive | inactive | inactive | inactive
O=C(NCCCCN1CCC(c2ccc3c(c2OCc2ccncc2)CCCC3)CC1)c1ccc(NC(=O)c2ccc(Cl)cc2)cc1 | 99% (active) | 62% (active) | -4 | 100% (active) | inactive | inactive | inactive | inactive

SMILES | growth inhibition [1] | inhibition [2] | inhibition [3] [%] | growth inhibition [4] | outcome [5] | outcome [6] | outcome [7] | outcome [8]
O=C(Nc1cccc(Cl)c1Cl)NC1CCN(Cc2cccc(O)c2)CC1 | 1% | 1% | -1 | 98% (active) | inactive | inactive | inactive | inactive
Cc1ccc(O)cc1Nc1ccnc2cc(-c3ccccc3)ccc12 | 99% (active) | 45% | -2 | 100% (active) | inactive | inactive | inactive | inactive
COc1cc2nccc(Nc3ccc(NC(=O)c4ccc(C)cc4)c(O)c3)c2cc1OC | 77% (active) | 96% (active) | 1 | 101% (active) | inactive | inactive | inactive | inactive
Cc1cc(N[C@@H](Cc2ccccc2)C(=O)NCCOc2ccccc2)nc(NCCOc2ccccc2)n1 | 24% | -1% | -4 | 98% (active) | inactive | inactive | inactive | inactive
COc1cccc2cc(C(=O)N[C@@H](CC(C)C)C(=O)N[C@H](/C=N/NC(=O)Cc3cccnc3)CCc3ccccc3)oc12 | 54% (active) | 6% | 2 | 82% (active) | inactive | inactive | inactive | inactive
COc1ccccc1C(=O)Nc1ccc(Nc2nc(C)cc(N(C)C)n2)cc1 | 76% (active) | 1% | 3 | 100% (active) | inactive | inactive | inactive | inactive
CC1(C)N=C(NC(=O)Nc2ccc([N+](=O)[O-])cc2)N=C(N)N1OCc1cccc2ccccc12 | 21% | 35% | -3 | 97% (active) | inactive | inactive | inactive | inactive
CC1(C)N=C(N)N=C(N)N1OCCSc1ccc(Cl)c(Cl)c1 | 95% (active) | 65% (active) | -1 | 96% (active) | inactive | inactive | inactive | inactive
FC(F)(F)c1ccccc1OCc1cc(-c2ccncc2)c(COc2ccccc2C(F)(F)F)cc1C1=CCNCC1 | 81% (active) | 31% | -2 | 98% (active) | inactive | inactive | inactive | inactive
COc1cccc(NC(=O)Nc2c(-c3cccc(C(F)(F)F)c3)c(C(F)(F)F)nn2C)c1 | 30% | 2% | 7 | 93% (active) | inactive | inactive | inactive | inactive
O=C(Nc1cccc(-c2ccc(-c3nc4ccc(C(F)(F)F)cc4[nH]3)cc2)c1)c1cnc[nH]1 | 21% | 16% | -3 | 91% (active) | inactive | inactive | inactive | inactive
CNc1nc(NN=Cc2cc([N+](=O)[O-])c(Cl)cc2Cl)nc(Nc2cccc(C(F)(F)F)c2)n1 | 97% (active) | 13% | 9 | 100% (active) | inactive | inactive | inactive | inactive
CCOC(=O)c1ccc(NC(=O)Nc2cccc(-c3ccc(-c4nc5ccccc5[nH]4)cc3)c2)cc1 | 86% (active) | 54% (active) | -2 | 100% (active) | inactive | inactive | inactive | inactive
O=C(/C=C/c1ccc(Cl)c(Cl)c1)NCCCCCCN1CCN(C(=O)Nc2cc(F)cc(F)c2)CC1 | -1% | 23% | -1 | 86% (active) | inactive | inactive | inactive | inactive
COc1ccc(Cn2c(Nc3cccc(C(F)(F)F)c3)nc3cc(C(=O)NC(C)C)cnc32)cc1Cl | 81% (active) | -6% | 1 | 85% (active) | inactive | inactive | inactive | inactive
CSc1ccc(CN2CCC(NC(=O)c3ccc(-c4ccc(N(C)C)cc4)s3)CC2)cc1 | 26% | 30% | -2 | 86% (active) | inactive | inactive | inactive | inactive
N#Cc1ccc2c(c1)CN(CCC1CCC(NC(=O)c3cc4cnccc4[nH]3)CC1)CC2 (stereo not drawn) | 28% | 13% | -2 | 97% (active) | inactive | inactive | inactive | inactive
CCC1(CC)C(=O)N=C(N2CCCCC2)N(C)C1=O | 66% (active) | -4% | 1 | 89% (active) | inactive | inactive | inactive | inactive
